Screens as filed in PubChem BioAssay.
This is a sample that favours compounds with a hit; in the whole collection about 2.9% have one here.
ERa SRC1 pot – enhancers of ERα–SRC-1 coactivator binding, primary screen, biochemical, TR-FRET, ERα LBD, low estradiol. TR-FRET ERalpha-LBD/SRC-Cy5 coactivator binding, 2 h; 100 = basal binding, no effect. coactivator binding (% of control), % at 25.6 µM. hit rate 1.3% among 86,000; in the data active = activity above about 200%;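 note: binding measured in presence of low estradiol as agonist stimulus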
Target sequence (P03372 whole entry, looked up, the tested form may be a part): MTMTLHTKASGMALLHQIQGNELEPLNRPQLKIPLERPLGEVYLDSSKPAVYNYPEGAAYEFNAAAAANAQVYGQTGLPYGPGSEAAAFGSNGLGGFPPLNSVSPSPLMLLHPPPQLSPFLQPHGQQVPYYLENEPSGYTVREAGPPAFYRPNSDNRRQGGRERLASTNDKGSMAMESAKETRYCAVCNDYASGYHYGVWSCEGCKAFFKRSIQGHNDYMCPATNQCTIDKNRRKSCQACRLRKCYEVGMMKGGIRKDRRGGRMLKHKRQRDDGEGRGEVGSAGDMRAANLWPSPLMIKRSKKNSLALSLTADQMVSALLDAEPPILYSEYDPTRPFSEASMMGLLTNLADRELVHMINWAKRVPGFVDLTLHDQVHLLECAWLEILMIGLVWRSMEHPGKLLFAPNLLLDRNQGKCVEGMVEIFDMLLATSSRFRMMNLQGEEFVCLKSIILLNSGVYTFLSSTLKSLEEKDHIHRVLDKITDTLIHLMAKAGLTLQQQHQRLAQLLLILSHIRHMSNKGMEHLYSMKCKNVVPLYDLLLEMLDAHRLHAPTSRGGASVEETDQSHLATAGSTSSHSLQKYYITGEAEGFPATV
F-actin modifier – modifiers of F-actin cytoskeleton organization, primary screen, imaging, HUVEC, phalloidin staining, high-content imaging; HUVEC TNFa F-actin phalloidin imaging; inhibition, % at 2 µM; hit rate 0.18% among 91,000; AID 836, 2007;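 active = inhibition above the batch mean plus 3 SD and confirmed as a hit by visual image inspection, cut at about 30% in these data, passing the limit was not always enough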
E-sel TNF inh – E-selectin induction blockers in HUVEC – imaging, immunofluorescence, high content, primary screen. hit rate 0.71% among 120,000. HUVEC TNFa-induced E-selectin immunofluorescence. inhibition, % at 2 µM;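 active = inhibition above the batch mean plus 3 SD, and confirmed as a hit on visual image review, cut at about 43% in these data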
ERa coact inh – ERα–SRC-1 coactivator interaction inhibitors, primary screen, biochemical, TR-FRET, ERα LBD, estradiol-bound. TR-FRET ER-alpha LBD / SRC-1 peptide. hit rate 1.7% among 86,000. Estrogen receptor (Homo sapiens), P03372. inhibition, % at 25.6 µM; in the data active = inhibition above about 50%
ERb SRC1 inh – inhibitors of ERβ-SRC1 coactivator interaction, primary screen, biochemical, TR-FRET, ERβ LBD, SRC-1 peptide; Estrogen receptor beta (Homo sapiens), Q92731; TR-FRET ER-beta LBD / SRC1-Cy5 peptide binding; receptor agonist-loaded with 1 µM estradiol; inhibition, % at 25.6 µM; hit rate 1.3% among 86,000;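 active = compounds whose percent inhibition of the receptor-coactivator binding signal exceeds about 50% in the single-dose screen, limit read from the data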
Calb biofilm kill – clotrimazole potentiators killing Candida biofilms, primary screen, with clotrimazole, Alamar Blue | AID 834, 2007 | inhibition, % at 6 µM | hit rate 0.14% among 85,000 | C. albicans biofilm + clotrimazole;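 active = inhibition above 20%; inactive = inhibition below 20%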;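 note: preformed 24 hr biofilms exposed to compound for 48 hr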
Large screens that a line does not name were inactive; [ ] = another dose, or the depositor's remark.

CN(Cc1ccccc1)C(=S)NC(=O)C1CCCCC1	E-sel TNF inh 93 (no result: ERa SRC1 pot, F-actin modifier, ERa coact inh, ERb SRC1 inh, Calb biofilm kill)
COc1ccc(OC)c(N(CC(=O)Nc2ccccc2)S(C)(=O)=O)c1	F-actin modifier 41.8 (no result: ERa SRC1 pot, E-sel TNF inh, ERa coact inh, ERb SRC1 inh, Calb biofilm kill)
COc1ccc(-c2nc(Cn3c(SCc4ccc(F)cc4)nc4ccncc43)c(C)o2)cc1OC	none
COc1ccc2nc(NC(=O)c3ccoc3C)sc2c1	none
Cc1cc(C)n2nc(SCn3nnc4ccccc4c3=O)nc2n1	none (no result: E-sel TNF inh)
CC1CCN(C(=O)C2c3ccccc3C(=O)N3CCc4ccccc4C23)CC1 (stereo not given)	ERa SRC1 pot 623.0[fluorescence artefact?]
CCC(=O)Nc1c(C#N)c2nc3ccccc3nc2n1C1CCCCC1	ERa coact inh 65[fluorescence artefact?]
C/C(=N\NC(=O)c1ccccc1O)C1C(=O)c2ccccc2C1=O	none (no result: ERa SRC1 pot, ERa coact inh, ERb SRC1 inh, Calb biofilm kill)
Cc1cc(C)c(NC(=O)Cn2cc3c(n2)CCCC3)c(C)c1	ERa coact inh 98.9[fluorescence artefact?] (no result: F-actin modifier)
O=C(Nc1ccc(-c2nc3ccccc3c(=O)o2)cc1)c1ccco1	none (no result: ERa SRC1 pot, F-actin modifier, ERa coact inh, ERb SRC1 inh, Calb biofilm kill)
Cc1cc(C)nc(NS(=O)(=O)c2ccc(NC(=O)c3ccco3)cc2)n1	ERb SRC1 inh 69[fluorescence artefact?]
Cc1ccc(/C=c2\sc3n(c2=O)CN(c2cccc(Br)c2)CN=3)o1	E-sel TNF inh 61.7
COc1ccc2nc(NC(=O)CSC3=NCCS3)sc2c1	E-sel TNF inh 100.0
CCOC(=O)c1cc(-c2ccc(F)cc2)n(CCC(=O)NC2CCN(Cc3ccccc3)CC2)c1C	none (no result: ERa SRC1 pot, F-actin modifier, ERa coact inh, ERb SRC1 inh, Calb biofilm kill)
CCOc1ccc2nc(NC(=O)CSC3=NCCS3)sc2c1	none
Cc1cc(SCC(=O)c2ccc(O)c(O)c2)nc2ccccc12	none (no result: ERa SRC1 pot, F-actin modifier, ERa coact inh, ERb SRC1 inh, Calb biofilm kill)
C/C(=N/NC(=O)c1cc2ccccc2cc1O)C1C(=O)c2ccccc2C1=O	ERa coact inh 78.5[fluorescence artefact?], ERb SRC1 inh 64.9[fluorescence artefact?]
Cc1cc(C)c(S(=O)(=O)NCc2ccc3c(c2)cc(C)n3C)c(C)c1	ERa SRC1 pot 257[fluorescence artefact?]
Cc1ccc(S(=O)(=O)NCCn2c(C)cc3ccccc32)cc1	ERa SRC1 pot 376 (no result: F-actin modifier)
Cc1ccc(NC(=O)CSc2n[nH]c(=O)n2C2CC2)cc1S(=O)(=O)N1CCOCC1	none (no result: ERa SRC1 pot, F-actin modifier, ERa coact inh, ERb SRC1 inh, Calb biofilm kill)
CN1CCN(C2=C(Cl)C(=O)C(c3cnc(N4CCCCC4)s3)=C(Cl)C2=O)CC1	ERb SRC1 inh 71.9[fluorescence artefact?]
COc1cccc(C2C(C(C)=O)=C(O)C(=O)N2Cc2ccco2)c1 (stereo not given)	ERa coact inh 58[fluorescence artefact?]
CCCc1nc(SCC(=O)NCc2ccc3c(c2)OCO3)c2c(=O)n(C)c(=O)n(C)c2n1	none (no result: F-actin modifier, E-sel TNF inh)
Cc1cc(N2CCN(C)CC2)nc2ccc(NC(=O)c3cccnc3Cl)cc12	Calb biofilm kill 61 (no result: F-actin modifier)
Cc1ccc(-c2nnc(-c3ccc(NC(=O)c4ccco4)cc3)o2)cc1	ERa SRC1 pot 455
CCOC(=O)C1=C(C)NC(=O)/C1=C\N(C)C	none (no result: ERa SRC1 pot, F-actin modifier, ERa coact inh, ERb SRC1 inh, Calb biofilm kill)
Cc1ccc(C(=O)Nc2nc(-c3cccnc3)cs2)o1	ERb SRC1 inh 50.6
N#Cc1c(N)nc(SCC(=O)NCc2ccc3c(c2)OCO3)c(C#N)c1-c1cccs1	F-actin modifier 60.1
O=C(c1ccc(COc2c(F)c(F)cc(F)c2F)o1)N1CCN(c2ccc(Cl)cc2)CC1	none
CC1(C)Oc2nc3ccccc3n2/C1=C\C#N	none
Cc1cc2cc(CNC(=O)c3ccc(S(=O)(=O)N4CCOCC4)cc3)ccc2n1C	ERa SRC1 pot 276[fluorescence artefact?]
Cc1cc(C)c(S(=O)(=O)NCCn2c(C)cc3ccccc32)c(C)c1	none
O=C(Nc1ccc(-c2nc3ccc(NC(=O)c4cccs4)cc3[nH]2)cc1)c1cccs1	ERa coact inh 91[fluorescence artefact?], ERb SRC1 inh 55 (no result: F-actin modifier)
COc1ccc(NC(=S)N/N=C/c2cccn2Cc2ccc(F)cc2)cc1	none (no result: ERa SRC1 pot, F-actin modifier, ERa coact inh, ERb SRC1 inh, Calb biofilm kill)
C=CCN(CC=C)C(=O)c1ccc(OC2CCN(Cc3ccccn3)CC2)cc1	none (no result: ERa SRC1 pot, F-actin modifier, ERa coact inh, ERb SRC1 inh, Calb biofilm kill)
COc1ccc(-c2nc(Cn3c(SCc4ccccc4F)nc4ccncc43)c(C)o2)cc1	ERa SRC1 pot 458.4[fluorescence artefact?] (no result: E-sel TNF inh)
O=C(Nc1ccc2snnc2c1)N1CCN(c2ccccc2)CC1	ERa SRC1 pot 627[fluorescence artefact?]
O=C(CSc1ncnc2c1oc1ccccc12)NC1CCCCC1	ERa SRC1 pot 289.4[fluorescence artefact?], ERa coact inh 56.4[fluorescence artefact?], ERb SRC1 inh 51.1[fluorescence artefact?]
CCOc1ccc(Cn2nnc(C(=O)NCc3ccc(OC)cc3)c2N)cc1	ERa SRC1 pot 228 (no result: E-sel TNF inh)
Clc1ccc(C2CC(c3cccs3)n3ncnc3N2)c(Cl)c1 (stereo not given)	none (no result: F-actin modifier, E-sel TNF inh)
